# High-throughput results: PubChem BioAssay, National Center for Advancing Translational Sciences (NCATS)
# FLuc counter = counter-screen for miR-21 project: firefly luciferase inhibitors or activators; Potency, µM (highest dose often 57.5 µM), without a hit: at the top dose activity change, negative = inhibition, most hits filed as inhibitors; AID 588342; 360,000 compounds, 6.9% hits; purified FLuc, Km substrates, luminescence inhibition; P08659;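 note: plate controls were vehicle for no effect and reference inhibitor for full effect; nearly all actives have a fitted effect of over 55% in size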
# Target sequence (P08659 whole entry, looked up): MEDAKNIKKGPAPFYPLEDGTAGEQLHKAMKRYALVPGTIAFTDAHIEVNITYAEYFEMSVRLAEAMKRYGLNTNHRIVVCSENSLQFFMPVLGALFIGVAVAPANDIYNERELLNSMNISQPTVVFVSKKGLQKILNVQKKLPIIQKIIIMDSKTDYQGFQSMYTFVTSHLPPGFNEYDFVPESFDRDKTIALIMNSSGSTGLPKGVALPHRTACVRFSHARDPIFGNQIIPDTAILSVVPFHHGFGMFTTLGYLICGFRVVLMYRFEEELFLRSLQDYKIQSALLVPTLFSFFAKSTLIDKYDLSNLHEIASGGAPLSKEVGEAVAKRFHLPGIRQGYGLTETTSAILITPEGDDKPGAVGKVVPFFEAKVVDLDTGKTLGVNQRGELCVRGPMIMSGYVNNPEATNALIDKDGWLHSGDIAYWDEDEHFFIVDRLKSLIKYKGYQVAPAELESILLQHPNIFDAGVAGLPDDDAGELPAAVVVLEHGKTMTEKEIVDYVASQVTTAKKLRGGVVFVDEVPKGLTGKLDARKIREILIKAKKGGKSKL
#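 Purified P. pyralis luciferase (10nM final) with 10uM D-luciferin and 10uM ATP (Km levels) in 50mM Tris acetate pH 7.5, 10mM Mg acetate, 0.01% Tween-20, 0.05% BSA; qHTS 6-point titration, ~60 µM downward; luminescence read.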
# SMN2 splice enh = enhancers of SMN2 splice variant expression; HEK293 SMN2-luciferase splicing reporter, luminescence, 30-36 h; Potency, µM (doses to about 46.1 µM), for inactives: top-dose activity change, positive = activation, most hits filed as activators; 210,000 compounds, 2.8% hits; note: % of control where 0% means no effect; nearly all actives have a fitted effect of over 55% in size
#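 qHTS luciferase splicing reporter: luminescence rises when SMN2 exon 7 is included in transfected HEK293 cells. Compound exposure lasted 30-36 h at 37C, with 4.5 mM final sodium butyrate as control, followed by a ONE-Glo read.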
# KinaseGlo FLuc = blocks Kinase-Glo luciferase, a counter-screen artifact; Q27757; Kinase-Glo luciferase, ATP luminescence, 8 min; Potency, µM (top dose mostly 38.3 µM), for inactives: at the highest dose activity change, negative = inhibition, actives largely listed as inhibitors; 200,000 compounds, 0.28% hits; AID 1379; note: % is set by controls: 0 for no effect and ±100 for the full control effect; nearly all actives have a fitted effect of over 60% in size
#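 Light output from Kinase-Glo luciferase with luciferin and 10 uM ATP in 50 mM imidazole pH 7.2, KCl, MgCl2, Tween 20, BSA; compound pin-delivered, 8-min ambient incubation, then luminescence read.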
# ELG1 genotoxic = induces genotoxicity in HEK293T cells with luciferase-tagged ELG1; HEK293T ELG1-luciferase reporter, luminescence, 16 h; Potency, µM (top dose mostly 46 µM), for inactives: at the top dose activity change, positive = activation, most hits filed as activators; 330,000 compounds, 1.3% hits; note: % of control where 0% means no effect; nearly all actives have a fitted effect of over 60% in size
#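 Quantitative HTS format in 1536-well plates. HEK293T ELG1-luciferase reporter cells receive test compound and are incubated 16 hr at 37 °C, 5% CO2; ONE-Glo added, 30 min room temperature, then luminescence read.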
# NPC1 prom act = activates the NPC1 promoter; Huh7 NPC1 promoter luciferase reporter, 24 h; Potency, µM (titrated, usually from 9.22 µM), for the others: at the highest dose activation, usual class: activators; 320,000 compounds, 2.4% hits; AID 485313; note: % of control where 0% means no effect; nearly all actives have a fitted effect of over 60% in size
#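 Luciferase expression driven by the NPC1 promoter was measured in stably transfected Huh7 cells after a 24 h compound incubation, using a luciferase reagent and a luminescence read.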
# Rab9 prom act = activators of Rab9 promoter. Huh7 Rab9 promoter-luciferase reporter, luminescence, 24 h. Potency, µM (series often up to 9.22 µM), without a hit: top-dose activation, negative = inhibition, most hits filed as activators. 320,000 compounds, 2.8% hits; note: % of control where 0% means no effect; nearly all actives have a fitted effect of over 60% in size
#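 Cells were plated at 1500 per well in reduced-serum medium with 10% FBS and left 2 h. Compound in DMSO was then added for 24 h at 37 °C. Reporter signal was read by luminescence after 10 min with luciferase detection reagent.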
# * marks the source's active call; other numbers are inactive results; ? = inconclusive; nt = no result given; [ ] = another dose, or the depositor's remark. Compounds with a hit are over-represented: about 7.5% of the library has one in this group of screens. Calls come from the whole dose curve; as a rule, active = well fitted curve in the direction sought with a large enough effect; inconclusive = small, poorly fitted or top-dose-only effect, or another doubt; inactive = no such curve, though single readings can be large; an effect the other way counts as inactive or inconclusive. Potency is the fitted concentration of half-maximal effect.
SMILES,FLuc counter,SMN2 splice enh,KinaseGlo FLuc,ELG1 genotoxic,NPC1 prom act,Rab9 prom act
CCn1c(O)c(/C=C2\C=Nc3ccccc32)sc1=O,2.7µM*,22µM*,2%,6.5µM*,?,1.4µM*
CCOc1ccc2nc(N3CCCC(C(=O)NCCCN4CC(C)CC(C)C4)C3)sc2c1 (stereo unspecified),?,nt,nt,2%[9.26 µM],3%,0.89µM*
CCC(C)NC(=O)Cc1c(C)c2cc3c(cc2oc1=O)OC(C)(C)CC3 (stereo unspecified),?,nt,nt,9%,?,4µM*
O=C(CSCc1ccco1)c1cccs1,9.5µM*,7%,-7%,12µM*,4µM*,1.3µM*
O=C(Oc1ccc2ccc(=O)oc2c1)c1ccccc1,?,nt,nt,3%,1%,-1%
CCOc1ccccc1NC(=O)C(=O)NCC(c1cccnc1)N1CCN(c2ccccc2)CC1 (stereo unspecified),-10%,nt,nt,nt,nt,nt
CC(=O)Nc1cccc(-c2nc3ccc(NC(C)=O)cc3s2)c1,3µM*,13µM*,2%,?,3.2µM*,0.89µM*
Cc1ccnc(NC(=O)c2ccc(Cl)c(NC(=O)c3ccccc3C)c2)c1,-16%,nt,nt,-7%,1%,6%
COCCCNC(=O)C1CCCN(c2nn3cc(-c4ccc(C)cc4)nc3s2)C1 (stereo unspecified),8.5µM*,nt,nt,nt,nt,nt
CCc1ccc(-n2c(SCc3cccc(F)c3)nc3[nH]ncc3c2=O)cc1,-9%,nt,nt,nt,nt,nt
Cc1cc(Cl)ccc1OCCSc1nnc(-c2cccs2)o1,-12%,nt,nt,nt,nt,nt
Cc1noc(C)c1C(=O)N1CCC2(CCCN(C(c3ccccc3)c3ccccc3)C2)CC1,nt,-20%,-2%,nt,nt,nt
CCOC(=O)c1sc(NC(=O)c2cncc(Br)c2)nc1C,2.1µM*,4.5µM*,-3%,18µM*,-14%,17%
O=C(Nc1nc(-c2cccs2)cs1)c1cc2ccccc2oc1=O,2.7µM*,11%,-2%,5%,23%,?
CCCOc1ccc(-c2nc(-c3ccc(N)cc3)cs2)cc1,7.6µM*,nt,nt,5%,24%,?
O=[N+]([O-])c1ccc2c(c1)N([O-])C1(CCCCC1)[N+]2=O,15µM*,nt,nt,2%,0%,10%
O=C(c1cc(-c2ccc3c(c2)OCO3)on1)N1CCN(c2ccc(F)cc2)CC1,15µM*,-17%,1%,0%,-2%,4%
Cc1[nH]c2ccc(C(=O)Nc3ccncc3)cc2c1C,17µM*,nt,nt,-2%,-1%,5%
c1ccc(Nc2scc(-c3ccccc3)[n+]2Cc2ccco2)cc1,17µM*,-7%,1%,?,-4%,?
O=C(CSc1ccc(-c2cccc([N+](=O)[O-])c2)nn1)N1CCCC1,-9%,-6%,-5%,8%,1%,14%
CC(C)OC(=O)c1ccc(NC(=O)c2ccco2)cc1,13µM*,nt,-4%,2.8µM*,2.5µM*,3.2µM*
N#Cc1ccccc1NC(=O)C(=O)NCC(c1ccc2c(c1)OCO2)N1CCOCC1 (stereo unspecified),0%,nt,nt,nt,nt,nt
Fc1ccc(COc2cccc3cccnc23)cc1,17µM*,29%,-3%,?,?,?
CCOC(=O)N1CCc2c(sc3c2c(=O)n(-c2ccccc2)c(=O)n3CC(=O)Nc2ccc(OC)cc2OC)C1,0%,-4%,nt,nt,nt,nt
COc1ccccc1N=c1oc2cc(O)ccc2cc1C(N)=O,13µM*,-5%,?,0%,6%,2%
SMILES,FLuc counter,SMN2 splice enh,KinaseGlo FLuc,ELG1 genotoxic,NPC1 prom act,Rab9 prom act
O=C(Nc1ccc(F)cc1F)c1ccc2c(c1)OCCO2,4.8µM*,nt,nt,?,0.5µM*,0.63µM*
Cc1[nH]c2ccc(C(=O)N3CCN(Cc4ccccc4)CC3)cc2c1C,6µM*,nt,nt,2%,16%,3%
Cc1cc(C(=O)COC(=O)c2ccc(O)cc2O)c(C)n1-c1ccccc1,2.1µM*,nt,nt,?,?,?
CSCCC(NS(=O)(=O)c1ccc2c(c1)oc(=O)n2C)C(=O)NCc1ccc(F)cc1 (stereo unspecified),-1%,-10%,nt,nt,nt,nt
COC(=O)c1cccc(NC(=O)c2cnccn2)c1,-9%,nt,nt,2%,19%,?
O=C(N/N=C/c1cn(-c2ccccc2)nc1-c1cccs1)c1ccncc1,11µM*,2%,-11%,-2%,0%,-2%
O=C(N/N=C/c1ccc(O)cc1)c1cc(C23CC4CC(CC(C4)C2)C3)[nH]n1,13µM*,nt,nt,4%,-2%,10%
Fc1ccc(-n2nc(-c3ccccc3)c3cnc4ccccc4c32)cc1Cl,2%,18%,nt,nt,nt,nt
COc1ccc(C)cc1NC(=O)CSc1ncc2c(n1)-c1ccc(Cl)cc1N(Cc1ccccc1)S2(=O)=O,-4%,nt,nt,nt,nt,nt
CCOc1cc(C(c2c(C)[nH]n(-c3ccccc3)c2=O)c2c(C)[nH]n(-c3ccccc3)c2=O)ccc1O,12µM*,-10%,nt,nt,nt,nt
O=C(COC(=O)/C=C/c1ccc2c(c1)OCO2)Nc1ccccc1,21µM*,0%,-7%,6%,-10%,4%
CCOC(=O)Cc1csc(NC(=O)/C=C/c2ccc(Cl)cc2)n1,2.4µM*,nt,nt,-7%,-6%,-8%
Cc1ccc(NC(=O)CNC(=O)c2ccco2)cc1,?,nt,nt,17%,?,4µM*
COc1ccc(CCNC(=O)c2ccc3c(c2)nc2n3CCC(C)C2)cc1OC (stereo unspecified),-10%,nt,nt,nt,nt,nt
COc1ccc(-n2cnnc2SCC(=O)NCc2cccs2)cc1,-2%,17%,-1%,4%,1%,-5%
COc1cccc(C(=O)Nc2ccc(C(=O)c3ccccc3)cc2)c1,?,nt,nt,8%,7%,-3%
Cc1scc(C(=O)N/N=C/c2ccc(OC(C)C)cc2)c1C,6.7µM*,?,-6%,?,29%,?
Cc1c(NCc2cc(Cl)cc(Cl)c2O)c(=O)n(-c2ccccc2)n1C,0%,-15%,-2%,-5%,0%,2%
O=Cc1ccccc1OCCCOc1cccc2cccnc12,13µM*,nt,nt,6%,22%,23%
NC(=O)[C@H]1CC2(CC(c3cccc(NC(=O)COc4ccc(Cl)cc4)c3)=NO2)CN1C(=O)c1ccc(Cl)cc1 (stereo partly specified),7.6µM*,nt,nt,-17%,0%,-5%
COc1ccccc1NC(=O)CSc1nnc(NC(=O)Nc2ccc(C)cc2)s1,2.1µM*,nt,nt,nt,nt,nt
CCCCCC(=O)Nc1cccc(C2=NOC3(C2)C[C@H](C(N)=O)N(C(=O)CCCCC)C3)c1 (stereo partly specified),-4%,nt,nt,-9%,-4%,-7%
CCOc1ccccc1NC(=O)c1ccc(NC(=O)c2ccco2)cc1,-3%,-8%,9%,1%,3%,-2%
O=C(Nc1cccnc1)c1ccc(Cl)c(S(=O)(=O)N2CCCCC2)c1,2%,nt,nt,-1%,0%,-3%
CCc1cc(CNC(=O)CCc2nnc(CCCc3ccccc3)o2)on1,19µM*,16µM*,0%,18µM*,?,3.5µM*
O=C1OC2(CCCCC2)OC(=O)C1=CNc1ccc2c(c1)OCO2,?,11%,-2%,5%,8%,0%
Cc1ccc(-n2cc(CN3CCC(O)(c4ccccn4)CC3)c(-c3ccc(F)cc3)n2)cc1,17µM*,nt,-2%,-6%,-4%,-21%
